This note sets out measurements from ChEMBL document CHEMBL3988442, “University of Dundee, Small-Polar-MMV Screening Library” (2021).

For some of these results: Results with a measured potency or affinity are listed apart.

Common to all, as to parameters: scale not given: direction of the effect not stated beside the values
Test [1] deals with Protein translocase subunit SecA (Escherichia coli (strain K12)) (UniProt P10408). Kind of test: Assay to Identify E. coli SecA ATPase Inhibitors. It counts as functional. To be noted: 30 µM.
Protein translocase subunit SecA (Escherichia coli (strain K12)), sequence (P10408 whole entry): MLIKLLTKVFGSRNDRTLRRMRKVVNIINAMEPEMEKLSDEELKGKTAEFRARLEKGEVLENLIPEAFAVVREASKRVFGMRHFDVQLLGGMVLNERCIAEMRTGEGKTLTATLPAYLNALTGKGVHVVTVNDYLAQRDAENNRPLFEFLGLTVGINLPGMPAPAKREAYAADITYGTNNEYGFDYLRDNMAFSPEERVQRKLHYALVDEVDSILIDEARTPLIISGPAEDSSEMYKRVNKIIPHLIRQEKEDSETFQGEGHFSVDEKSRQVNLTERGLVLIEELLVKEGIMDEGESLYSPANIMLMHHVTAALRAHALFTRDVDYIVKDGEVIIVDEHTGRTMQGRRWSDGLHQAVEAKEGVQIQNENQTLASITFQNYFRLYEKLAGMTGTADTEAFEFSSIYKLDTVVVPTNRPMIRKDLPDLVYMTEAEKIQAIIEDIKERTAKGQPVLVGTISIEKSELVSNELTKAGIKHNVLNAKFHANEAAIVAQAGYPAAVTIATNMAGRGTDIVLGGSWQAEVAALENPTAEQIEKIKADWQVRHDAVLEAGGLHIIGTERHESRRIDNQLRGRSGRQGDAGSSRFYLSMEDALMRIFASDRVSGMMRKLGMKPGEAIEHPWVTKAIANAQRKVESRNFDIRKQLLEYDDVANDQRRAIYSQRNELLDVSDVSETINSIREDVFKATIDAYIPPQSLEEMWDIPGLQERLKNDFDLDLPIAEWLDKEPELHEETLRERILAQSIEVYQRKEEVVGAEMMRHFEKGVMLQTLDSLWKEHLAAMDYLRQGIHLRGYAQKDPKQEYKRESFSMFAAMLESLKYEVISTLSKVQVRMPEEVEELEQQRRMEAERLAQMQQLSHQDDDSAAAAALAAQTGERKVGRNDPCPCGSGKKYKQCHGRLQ
In test [2] the target is T1, Ubiquitin-activating enzyme e1, putative (Leishmania donovani (strain BPK282A1)) (UniProt E9BSI1).
T1 sequence (whole entry): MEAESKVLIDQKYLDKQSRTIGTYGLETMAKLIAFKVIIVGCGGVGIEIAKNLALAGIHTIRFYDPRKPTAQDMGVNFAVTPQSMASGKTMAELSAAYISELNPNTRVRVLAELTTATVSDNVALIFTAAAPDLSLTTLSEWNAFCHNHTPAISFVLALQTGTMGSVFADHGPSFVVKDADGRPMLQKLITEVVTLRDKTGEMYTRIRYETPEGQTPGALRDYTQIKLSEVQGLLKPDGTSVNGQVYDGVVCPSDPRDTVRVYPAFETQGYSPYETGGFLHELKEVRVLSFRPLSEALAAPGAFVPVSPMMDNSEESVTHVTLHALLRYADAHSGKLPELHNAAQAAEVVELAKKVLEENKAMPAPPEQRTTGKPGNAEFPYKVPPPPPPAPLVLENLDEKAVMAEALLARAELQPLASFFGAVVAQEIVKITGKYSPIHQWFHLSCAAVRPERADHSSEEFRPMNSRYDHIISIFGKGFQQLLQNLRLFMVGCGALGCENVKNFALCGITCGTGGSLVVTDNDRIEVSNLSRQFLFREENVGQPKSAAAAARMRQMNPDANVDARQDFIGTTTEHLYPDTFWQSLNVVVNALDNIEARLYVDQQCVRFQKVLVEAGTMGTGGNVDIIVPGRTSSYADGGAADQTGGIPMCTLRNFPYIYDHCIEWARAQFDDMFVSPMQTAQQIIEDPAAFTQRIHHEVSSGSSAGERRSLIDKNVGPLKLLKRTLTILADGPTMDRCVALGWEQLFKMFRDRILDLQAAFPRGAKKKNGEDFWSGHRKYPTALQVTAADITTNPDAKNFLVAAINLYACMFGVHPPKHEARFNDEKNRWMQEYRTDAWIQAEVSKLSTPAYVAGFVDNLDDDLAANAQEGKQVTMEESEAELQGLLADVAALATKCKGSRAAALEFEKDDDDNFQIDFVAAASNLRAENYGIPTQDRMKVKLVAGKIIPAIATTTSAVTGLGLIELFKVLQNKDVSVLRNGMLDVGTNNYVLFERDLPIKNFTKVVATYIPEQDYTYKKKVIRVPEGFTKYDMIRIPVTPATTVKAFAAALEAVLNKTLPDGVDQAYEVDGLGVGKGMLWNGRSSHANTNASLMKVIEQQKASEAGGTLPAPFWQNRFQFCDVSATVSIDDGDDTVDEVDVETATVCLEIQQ
Kind of test: Leishmania donovani Ubiquitin Activating Enzyme (LdE1). It counts as functional. To be noted: 30 µM.

Test [3] deals with AMP-activated protein kinase, AMPK (Homo sapiens) (UniProt P54646+O43741+P54619+Q9UGJ0+Q9Y478+Q13131+Q9UGI9). Put plainly: AMP-dependent Kinase enzyme assay. An in vitro enzyme assay that detects ADP turnover that is directly proportional to AMPK activity. This uses naive AMPK that is activated during the assay with MK-8722. It is filed as functional. Conditions: 30 µM.
The target of test [4] is Sialic acid-binding Ig-like lectin 9 (Homo sapiens) (UniProt Q9Y336). Kind of test: Hs-Siglec9 ALPHAscreen SOP 20170721. Conditions: 10 µM. Background: Alpha assays give light when donor and acceptor beads are brought close together.
Sialic acid-binding Ig-like lectin 9 (Homo sapiens), sequence (Q9Y336 whole entry): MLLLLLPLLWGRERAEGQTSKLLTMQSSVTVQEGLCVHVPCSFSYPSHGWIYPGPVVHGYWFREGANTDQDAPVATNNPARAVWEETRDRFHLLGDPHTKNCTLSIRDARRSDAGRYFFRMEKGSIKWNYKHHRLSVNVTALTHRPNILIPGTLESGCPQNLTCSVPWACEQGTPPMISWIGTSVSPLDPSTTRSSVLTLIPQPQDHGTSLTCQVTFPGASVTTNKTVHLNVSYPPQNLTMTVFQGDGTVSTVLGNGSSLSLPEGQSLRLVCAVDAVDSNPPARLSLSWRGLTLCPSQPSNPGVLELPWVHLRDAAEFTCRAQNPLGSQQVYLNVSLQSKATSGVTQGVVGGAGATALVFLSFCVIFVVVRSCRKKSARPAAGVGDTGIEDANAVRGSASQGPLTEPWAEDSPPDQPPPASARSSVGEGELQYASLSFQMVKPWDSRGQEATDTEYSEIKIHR
The subject of test [5] is Trypanosoma cruzi. Kind of test: Trypanosoma cruzi phosphomannomutase and mannose-1-phosphate guanylyltransferase assay. It counts as functional. To be noted: 10 µM.
The target of test [6] is T2, Arginase-2, mitochondrial (Homo sapiens) (UniProt P78540).
T2 sequence (whole entry): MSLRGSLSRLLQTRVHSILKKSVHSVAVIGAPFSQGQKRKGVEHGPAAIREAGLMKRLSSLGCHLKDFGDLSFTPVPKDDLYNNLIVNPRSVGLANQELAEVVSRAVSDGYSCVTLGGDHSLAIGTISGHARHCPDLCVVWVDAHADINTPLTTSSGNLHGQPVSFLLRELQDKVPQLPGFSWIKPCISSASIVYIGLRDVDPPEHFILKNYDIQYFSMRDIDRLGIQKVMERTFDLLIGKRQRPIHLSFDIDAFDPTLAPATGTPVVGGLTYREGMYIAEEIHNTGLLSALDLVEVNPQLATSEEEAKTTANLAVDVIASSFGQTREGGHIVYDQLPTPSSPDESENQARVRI
Put plainly: in vitro enzyme assay to detect the production of urea directly proportional to the activity of Arginase II. Note: in the data most compounds retested in dose-response had high values. Conditions: 33.3 µM. It is filed as functional.

In test [7] the target is T3, Proteasome subunit beta (Trypanosoma cruzi) (UniProt O96673).
T3 sequence (whole entry): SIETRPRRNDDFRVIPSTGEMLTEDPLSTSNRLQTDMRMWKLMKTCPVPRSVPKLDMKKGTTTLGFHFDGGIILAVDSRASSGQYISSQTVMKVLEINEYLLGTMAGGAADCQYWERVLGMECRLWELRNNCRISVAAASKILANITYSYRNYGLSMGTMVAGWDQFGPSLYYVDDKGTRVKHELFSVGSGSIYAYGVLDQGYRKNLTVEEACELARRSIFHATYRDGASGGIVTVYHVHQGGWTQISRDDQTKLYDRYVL
Put plainly: Trypanosoma cruzi proteasome chymotrypsin-like activity (TcProtChymo) assay. Note: in the data most compounds retested in dose-response had high values. It counts as functional. To be noted: 9.37 µM.

The species entered for test [8] is Homo sapiens. Kind of test: To identify inhibition of the IFN signalling (Jak-Stat) pathway via expression of an eGFP reporter gene under the control of an IFN-stimulated response element (ISRE) containing MxA promoter. To be noted: 30 µM. It counts as functional. For orientation: A reporter such as luciferase makes a cellular process visible.
Test [9] has as its target T4, Tyrosyl-tRNA synthetase, putative (Trypanosoma cruzi (strain CL Brener)) (UniProt Q4DSP6).
T4 sequence (whole entry): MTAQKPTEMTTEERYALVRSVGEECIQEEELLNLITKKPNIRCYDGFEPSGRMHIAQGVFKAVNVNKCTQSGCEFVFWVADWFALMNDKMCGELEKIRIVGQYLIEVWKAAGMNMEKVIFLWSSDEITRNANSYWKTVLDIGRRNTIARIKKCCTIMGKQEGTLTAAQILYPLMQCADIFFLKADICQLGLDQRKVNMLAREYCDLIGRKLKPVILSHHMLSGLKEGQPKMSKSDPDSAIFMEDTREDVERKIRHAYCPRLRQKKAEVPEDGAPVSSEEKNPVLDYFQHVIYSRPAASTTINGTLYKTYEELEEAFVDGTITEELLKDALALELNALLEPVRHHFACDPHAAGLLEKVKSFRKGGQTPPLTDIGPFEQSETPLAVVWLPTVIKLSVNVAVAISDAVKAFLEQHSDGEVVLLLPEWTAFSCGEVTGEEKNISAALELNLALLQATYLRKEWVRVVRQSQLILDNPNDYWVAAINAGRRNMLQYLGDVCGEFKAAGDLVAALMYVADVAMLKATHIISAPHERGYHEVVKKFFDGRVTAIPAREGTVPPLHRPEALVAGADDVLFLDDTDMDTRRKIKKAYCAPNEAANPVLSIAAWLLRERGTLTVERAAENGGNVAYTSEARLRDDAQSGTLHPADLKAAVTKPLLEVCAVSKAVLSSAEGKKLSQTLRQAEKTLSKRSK
Put plainly: Trypanosoma cruzi tyrosyl tRNA synthetase (TcYRS) _High Tyrosine SOP. Note: in the data most compounds retested in dose-response had high values. It counts as functional. To be noted: 30 µM.

The target of test [10] is T4, Tyrosyl-tRNA synthetase, putative (Trypanosoma cruzi (strain CL Brener)). Kind of test: Trypanosoma cruzi tyrosyl tRNA synthetase (TcYRS) SOP. It is filed as functional. Conditions: 30 µM.
Test [11] deals with Chromo domain-containing protein 1 (Saccharomyces cerevisiae (strain ATCC 204508 / S288c) (Baker's yeast)) (UniProt P32657). Put plainly: ScCHD-1 Enzyme Inhibition Assay. Note: in the data most compounds retested in dose-response had high values. It counts as functional. Conditions: 30 µM.
Chromo domain-containing protein 1 (Saccharomyces cerevisiae (strain ATCC 204508 / S288c) (Baker's yeast)), sequence (P32657 whole entry, the tested form may be a part): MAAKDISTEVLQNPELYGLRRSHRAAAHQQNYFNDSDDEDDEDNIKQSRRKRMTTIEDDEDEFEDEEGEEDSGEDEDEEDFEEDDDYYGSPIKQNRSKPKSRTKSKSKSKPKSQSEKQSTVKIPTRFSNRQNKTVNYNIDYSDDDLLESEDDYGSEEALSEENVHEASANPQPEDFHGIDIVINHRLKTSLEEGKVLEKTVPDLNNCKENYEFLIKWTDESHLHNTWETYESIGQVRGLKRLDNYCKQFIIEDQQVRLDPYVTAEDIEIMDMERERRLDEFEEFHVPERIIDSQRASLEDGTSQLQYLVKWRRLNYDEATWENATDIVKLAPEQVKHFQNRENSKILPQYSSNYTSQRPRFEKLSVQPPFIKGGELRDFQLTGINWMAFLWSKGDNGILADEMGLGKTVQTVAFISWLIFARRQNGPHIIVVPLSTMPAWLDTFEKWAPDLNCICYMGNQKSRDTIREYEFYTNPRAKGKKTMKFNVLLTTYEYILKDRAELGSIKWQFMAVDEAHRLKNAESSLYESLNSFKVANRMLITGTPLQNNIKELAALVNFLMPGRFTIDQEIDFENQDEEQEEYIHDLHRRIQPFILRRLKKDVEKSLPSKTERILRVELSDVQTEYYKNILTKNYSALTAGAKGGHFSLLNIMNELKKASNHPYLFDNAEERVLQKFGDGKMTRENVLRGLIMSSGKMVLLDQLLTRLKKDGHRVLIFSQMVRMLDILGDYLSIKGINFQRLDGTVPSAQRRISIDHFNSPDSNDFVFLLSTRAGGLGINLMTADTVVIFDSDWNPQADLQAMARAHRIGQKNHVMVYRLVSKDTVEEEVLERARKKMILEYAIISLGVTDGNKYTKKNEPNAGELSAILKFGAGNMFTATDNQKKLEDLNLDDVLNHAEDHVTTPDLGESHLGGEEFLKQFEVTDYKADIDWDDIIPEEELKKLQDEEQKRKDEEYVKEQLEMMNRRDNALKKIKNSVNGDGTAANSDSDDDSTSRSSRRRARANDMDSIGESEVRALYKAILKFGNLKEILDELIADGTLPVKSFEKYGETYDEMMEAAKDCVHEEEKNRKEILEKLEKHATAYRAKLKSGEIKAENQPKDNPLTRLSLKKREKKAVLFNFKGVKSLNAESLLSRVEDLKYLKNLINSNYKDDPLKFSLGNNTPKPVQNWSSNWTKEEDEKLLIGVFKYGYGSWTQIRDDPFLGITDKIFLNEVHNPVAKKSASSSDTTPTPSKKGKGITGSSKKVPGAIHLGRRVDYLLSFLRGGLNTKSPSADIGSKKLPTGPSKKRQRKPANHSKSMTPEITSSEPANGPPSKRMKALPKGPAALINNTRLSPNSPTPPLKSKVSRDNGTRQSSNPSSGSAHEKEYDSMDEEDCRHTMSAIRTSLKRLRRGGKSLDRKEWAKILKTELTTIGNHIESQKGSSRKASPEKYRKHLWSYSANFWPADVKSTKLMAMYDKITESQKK

Turning to `CCN(CC(=O)NC(C)C)S(=O)(=O)N1CCCCCC1`, the Percent Effect was -2.15% in test [1]; 16.2% in [2]; -3.94% in [3]; 11.8% in [4]; 2.64% in test [5]; 3.23% in test [6]. Further, the Percent Effect in test [7] is 12.3%; in [8], 5.69%; in test [9] it was 3.23%; in test [10], 16.1%; in test [11], -10.9%.
As to `CCCc1nc(C(C)(C)NC(=O)C2CC(=O)N(CC3CC3)C2)no1` (stereo not drawn), the Percent Effect in test [1] was -3.09%; in test [2], 10.8%; in test [3] it was -4.68%; in [4], -4.84%; in test [5], -6.78%; in test [6], 2.4%. The Percent Effect in test [7] was -5.75%; in test [8], 14.8%; in [9], 2.97%; in test [10], 11%; in [11], 5.6%.
In the case of `Cc1ccc2cnn(CCC(=O)Nc3c(C)nn(C)c3C)c2c1`, the Percent Effect in test [1] is -3.51%; in [2] it was 5.2%; in test [3] it was 2.92%; in [4] it was 2.18%; in test [5], -4.03%; in test [6], -4.14%. The Percent Effect is 5.16% in test [7]; -0.975% in [8]; 2.15% in [9]; 8.64% in test [10]; -0.912% in [11].
Consider `O=C([C@@H]1CCO[C@@H]2CCN(Cc3cccnc3)C[C@H]21)N1CCCCO1`, for which the Percent Effect in [1] was -2.75%; in test [2], 14.7%; in [3], 2.91%; in [4] it was 5.02%; in test [5], -1.57%; in test [6] it was -6.51%. Further, the Percent Effect in test [7] was 11.5%; in [8], 17.3%; in [9], 4.23%; in test [10], 7.69%; in test [11], -7.97%.
For `Cc1ccc2c(n1)N(CCn1cccn1)CCN(C(=O)CC1CC1)C2`, the Percent Effect in test [1] is -3.68%; in test [2], 5.41%; in test [3] it was -9.57%; in [4], 3.09%; in [5], -4.4%; in test [6], 1.74%. Also, the Percent Effect in test [7] is 10.6%; in test [8], 10.3%; in test [9] it was -5.38%; in [10], 11.1%; in [11] it was -7.62%.
For the molecule `O=C1NCCN1C1CCN(CCc2cccs2)CC1`, the Percent Effect in test [1] is -7%; in test [2] it was 18.2%; in test [3], -1.15%; in test [4] it was -8.84%; in test [5], 5.78%; in test [6], -3.16%. Besides, the Percent Effect in test [7] is 17.5%; in test [8], 2.25%; in [9], 5.71%; in [10] it was 23.5%; in [11], -17.6%.
Turning to `O=C(Cc1cccc(F)c1)NCCNCc1ccco1`, the Percent Effect was -9.13% in test [1]; 2.6% in test [2]; 7.05% in test [3]; -0.647% in test [4]; -3.37% in test [5]; -2.13% in test [6]. Also, the Percent Effect in test [7] was 7.09%; in test [8], 34.8%; in test [9], 3.88%; in [10], 2.44%; in test [11], -7.92%.
As to `O=C(NC[C@]12COC[C@H]1CN(Cc1nccs1)C2)N1CCCC1`, the Percent Effect in test [1] is -2.52%; in test [2], 9.33%; in test [3], 4.41%; in test [4], 2.77%; in [5], -4.52%; in test [6], -7.92%. In addition, the Percent Effect in test [7] is 13.5%; in test [8], -4.41%; in [9], 2.12%; in [10], 5.13%; in test [11] it was -5.18%.
